Measurements: publication PMC4336329 (PLoS ONE, 2015)
The whole screen tested about 310,000 compounds, of which about 14,000 (4.5%) showed an effect of 50% or more. The effect is printed as a negative number. What follows is part of a selection rich in strong results, with near analogues and random picks from the rest.

target: human ether-à-go-go-related gene (hERG) potassium channel (human, UniProt Q12809); test: primary screen, population patch clamp on CHO cells stably expressing hERG; higher = less effect of the substance
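Further: peak tail current of the secondary pulse compared with the same well before compound.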

human ether-à-go-go-related gene (hERG) potassium channel, sequence (Q12809 whole entry, looked up): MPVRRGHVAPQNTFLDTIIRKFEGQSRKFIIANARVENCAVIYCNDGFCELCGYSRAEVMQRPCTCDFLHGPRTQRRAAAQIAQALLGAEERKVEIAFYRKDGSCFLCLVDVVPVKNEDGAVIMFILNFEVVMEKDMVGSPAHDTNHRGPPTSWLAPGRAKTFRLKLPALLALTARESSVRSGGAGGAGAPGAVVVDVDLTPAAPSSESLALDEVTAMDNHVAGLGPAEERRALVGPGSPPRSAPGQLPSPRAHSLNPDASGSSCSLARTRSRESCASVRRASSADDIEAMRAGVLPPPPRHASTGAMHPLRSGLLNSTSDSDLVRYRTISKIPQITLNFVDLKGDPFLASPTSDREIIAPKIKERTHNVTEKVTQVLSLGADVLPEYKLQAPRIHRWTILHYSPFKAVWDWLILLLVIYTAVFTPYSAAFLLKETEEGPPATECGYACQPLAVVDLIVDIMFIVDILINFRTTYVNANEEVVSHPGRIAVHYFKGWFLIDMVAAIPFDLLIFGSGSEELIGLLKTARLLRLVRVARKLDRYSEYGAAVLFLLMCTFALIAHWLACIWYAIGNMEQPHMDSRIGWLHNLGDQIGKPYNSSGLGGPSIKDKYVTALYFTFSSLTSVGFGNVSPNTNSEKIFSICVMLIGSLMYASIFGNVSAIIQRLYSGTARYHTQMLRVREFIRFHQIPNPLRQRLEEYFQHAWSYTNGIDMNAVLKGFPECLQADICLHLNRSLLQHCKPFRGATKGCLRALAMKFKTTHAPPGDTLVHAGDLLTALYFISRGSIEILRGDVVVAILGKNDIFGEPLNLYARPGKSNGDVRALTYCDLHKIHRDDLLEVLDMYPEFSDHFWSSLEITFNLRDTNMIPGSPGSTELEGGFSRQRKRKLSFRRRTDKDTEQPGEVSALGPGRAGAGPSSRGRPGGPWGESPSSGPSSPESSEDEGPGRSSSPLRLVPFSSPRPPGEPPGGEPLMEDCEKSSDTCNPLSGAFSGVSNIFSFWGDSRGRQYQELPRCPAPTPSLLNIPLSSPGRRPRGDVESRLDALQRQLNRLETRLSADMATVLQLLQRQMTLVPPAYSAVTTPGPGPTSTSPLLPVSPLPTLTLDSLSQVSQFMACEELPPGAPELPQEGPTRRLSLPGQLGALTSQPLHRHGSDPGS

SMILES | hERG current change (%, negative = inhibition) at 10uM [%]
Cc1c(Cl)c([N+](=O)[O-])nn1CC(=O)N1CCN(Cc2ccccc2)CC1 | -71
O=C(NCc1ccco1)c1cccn2c(=O)c3c4c(sc3nc12)CCCC4 | 13.6
CCOc1cc(C2NC(=O)NC2=O)ccc1O (stereo not shown) | 17.4
CN(C)S(=O)(=O)c1cc(NC(=O)CSc2cccc[n+]2[O-])ccc1Cl | 9.64
COc1ccc2cc(CN(CCCN3CCOCC3)Cc3nnnn3C3CCCCC3)c(=O)[nH]c2c1 | -26.5
O=c1[nH]nc(N/N=C/c2ccc(Cl)cc2Cl)c(=O)[nH]1 | -1.17
COc1ccccc1CCN1CCCC(CN(C)C(=O)CCC(N)=O)C1 (stereo not shown) | 22.5
Cc1cc(Cl)cc(Cl)c1OCCN1CCCC1 | -55
CCOC(=O)/C=C1\CN(Cc2cc(OC)c(OC)c(OC)c2)S(=O)(=O)c2ccc(C(F)(F)F)cc21 | -11.3
CCN1CCN(Cc2ccc(OC(F)(F)F)cc2)CC1 | -26.6
Fc1ccc(Oc2nnnn2-c2ccccc2)cc1 | 44.8
CCn1c2ccccc2c2cc(CN3CCN(S(=O)(=O)CC)CC3)ccc21.O=C(O)C(=O)O | -13.4
O=C(Nc1nc(-c2cccs2)cs1)C1=COCCO1 | -15.9
OCC1(Cc2ccccc2)CCN(C2CCN(c3ccc(F)c(F)c3)CC2)CC1 | -112
O=C(NCc1cccs1)C1CCN(S(=O)(=O)c2ccc(Br)s2)CC1 | -14.8
COc1ccc(CCNC(=O)C2CCN(C(=O)c3ccc(Cl)cc3)CC2)cc1 | -12.8
CCCCCC(C)NC(=O)c1cc(S(=O)(=O)N2CCCCC2)ccc1N1CCOCC1 (stereo not shown) | -70.9
COc1ccc(OC(C)C(=O)NCC2CCCO2)cc1 (stereo not shown) | 18.5
CCN(CC)S(=O)(=O)c1ccc(OC)c(NC(=O)C2CC(=O)N(c3ccc(C)cc3)C2)c1 (stereo not shown) | -19.6
Cc1ccccc1-c1noc(CCC(=O)NCc2ccco2)n1 | -2.05

SMILES | hERG current change (%, negative = inhibition) at 10uM [%]
CC(NC(=O)C1CCN(C(=O)[C@@H]2Cc3ccccc3CN2C(=O)OC(C)(C)C)CC1)c1ccccc1 (stereo partly shown) | 14
CCC(=O)Nc1ccc(C(=O)Nc2cccnc2)cc1 | -0.52
CN(C)S(=O)(=O)N1CCC(CO)(Cc2cccc(C(F)(F)F)c2)CC1 | -4.25
COc1ccc(N2CC(C(=O)Nc3ccc4c(c3)OCCO4)CC2=O)cc1 (stereo not shown) | 4.94
CCO.NCCc1c[nH]c2ccc(C(N)=O)cc12.O=C([O-])/C=C\C(=O)[O-] | 11.6
O=C(c1ccc(Cl)c(S(=O)(=O)N2CCCC2)c1)N1CCN(c2ccccc2F)CC1 | -20.6
COc1ccc(C[C@@H]2CN3C(=NC[C@@H]3C)N2CCNC(=O)c2ccc(C)c(Br)c2)cc1 | -71.4
CCOc1ccc2c(c1)sc1nc(C(=O)OC)cc(=O)n12 | -12.9
CN1CCN(CP(=O)(N2CCOCC2)N2CCOCC2)CC1 | 1.13
CCCOc1cccc(C(=O)Nc2cccc(NC(=O)c3ccco3)c2)c1 | -21.8
O=C(CSc1nc2ccccc2s1)N/N=C/c1ccccc1C(=O)O | 30.5
Cc1ccc(S(=O)(=O)Nc2c(NC3CCCCC3)c3ccccc3oc2=O)c(C)c1 | -19.6
CCn1c(SCC(=O)N/N=C/c2ccc(O)c(OC)c2)nc2ccccc21 | 2.36
CCC(=O)c1ccccc1OCCCCn1cncn1.O=C(O)C(=O)O | 4.82
O=C(Nc1ccc(NC(=O)C2CCCCC2)cn1)c1ccco1 | 4.68
Nc1c(-c2ccccc2)cnn1-c1ccccc1 | 12
O=C(NCc1ccccc1)C1=C[C@H](C2CCCCC2)C[C@H](OCCCCO)O1 | -3.07
O=C(CN1CCN(CC(=O)Nc2ccc(Cl)cc2)CC1)Nc1ccc(F)cc1 | -76.9
COc1ccccc1NC(=O)C1CCN(C(=O)C2CC(=O)N(c3ccc(C)cc3)C2)CC1 (stereo not shown) | -9.15
O=S(=O)(c1cccs1)N1CCN(CC(O)COC2CCCc3ccccc32)CC1 (stereo not shown) | -25.1
